Source: PubChem BioAssay (EPA / NIEHS)
Records with an inconclusive call do not appear. Activity calls are given as the source filed them. Rule for the calls, unless noted: active = hit-call score of the fitted dose curve at least 0.9, where 1 is the maximum; inactive = score below 0.9.

Legend:
[1] = ACEA_ER_80hr: ACEA Biosciences xCELLigence Real-Time Cell Analysis on Estrogen Receptor Agonism for Proliferation (AID 2282667; active = hit-call score of the fitted dose curve at least 0.9, where 1 is the maximum); settings: T47D proliferation, impedance (xCELLigence), 80 h
Outline: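 Impedance readout (RT-CES) of T47D proliferation at 80 h post-dose; gain of signal vs DMSO baseline. Compounds: 8 conc, 1:4 serial, top 100 uM final, ≤0.5% DMSO; biological duplicate.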

[2] = ATG_CRE_CIS: Attagene CIS-FACTORIAL HepG2 Assay for human cAMP Responsive Element (CRE) binding protein 3 (AID 2282926); settings: HepG2 CRE cis-reporter, Attagene multiplexed mRNA; actives raise or lower the signal
Outline: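 Endogenous CRE-binding activity in HepG2 is reported through a cis-regulated transfected reporter. Following a day of exposure, mRNA levels are determined by reverse transcription PCR and fluorescent fragment analysis; fits run in both directions versus DMSO.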

[3] = target: CCAAT/enhancer-binding protein beta (Homo sapiens) (UniProt P17676); experiment: ATG_C_EBP_CIS: Attagene CIS-FACTORIAL HepG2 Assay for human CCAAT/Enhancer Binding Protein (C/EBP) beta (AID 2282927); settings: HepG2 Attagene cis-factorial transcription factor reporter; actives raise or lower the signal
CCAAT/enhancer-binding protein beta (Homo sapiens), sequence (P17676 whole entry, looked up): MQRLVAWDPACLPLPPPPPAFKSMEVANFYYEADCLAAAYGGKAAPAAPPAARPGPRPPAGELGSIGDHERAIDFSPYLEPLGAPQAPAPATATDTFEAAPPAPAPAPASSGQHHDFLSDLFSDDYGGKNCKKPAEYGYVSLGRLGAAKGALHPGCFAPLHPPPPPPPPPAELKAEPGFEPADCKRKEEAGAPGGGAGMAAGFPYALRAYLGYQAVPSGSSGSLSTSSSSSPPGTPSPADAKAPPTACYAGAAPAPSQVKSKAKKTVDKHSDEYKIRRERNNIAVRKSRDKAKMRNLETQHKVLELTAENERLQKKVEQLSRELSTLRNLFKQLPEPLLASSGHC
Outline: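 RT-PCR/capillary electrophoresis fluorescence of reporter mRNA, 24 h post-dose, in HepG2 cells carrying transfected cis-promoter reporter units. Bidirectional curve fitting against DMSO baseline captures gain or loss of signal.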

[4] = ATG_CMV_CIS: Attagene CIS-FACTORIAL HepG2 Assay for human CMV (Internal Marker) (AID 2282928); settings: HepG2 CMV promoter reporter, transcription factor profiling; actives raise or lower the signal;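 note: endpoint acts as a background internal control marker rather than a target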
Outline: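 Cell system: HepG2, transiently transfected multiple reporter units under cis promoters. Exposure: 24 h. Detection: RT-PCR, FAM labeling, HpaI digestion, capillary electrophoresis. Analysis: bidirectional, DMSO baseline.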

[5] = ATG_DR4_LXR_CIS: Attagene CIS-FACTORIAL HepG2 Assay for human Liver X Receptor (LXR), DR4 submotif (AID 2282929); settings: HepG2 Attagene DR4 cis-reporter, mRNA transcription; actives raise or lower the signal
Outline: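 Endogenous factor activity at a DR4 cis-element is read as reporter mRNA in transiently transfected HepG2 cells. Exposure lasts 24 h; transcripts are amplified, fluorescently labelled and sized by capillary electrophoresis, with DMSO as baseline.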

[6] = target: Aryl hydrocarbon receptor (Homo sapiens) (UniProt P35869); experiment: ATG_Ahr_CIS: Attagene CIS-FACTORIAL HepG2 Assay for human Aryl Hydrocarbon Receptor (Ahr) (AID 2282930); settings: HepG2 AhR cis-factorial reporter transcription; actives raise or lower the signal
Aryl hydrocarbon receptor (Homo sapiens), sequence (P35869 whole entry, looked up): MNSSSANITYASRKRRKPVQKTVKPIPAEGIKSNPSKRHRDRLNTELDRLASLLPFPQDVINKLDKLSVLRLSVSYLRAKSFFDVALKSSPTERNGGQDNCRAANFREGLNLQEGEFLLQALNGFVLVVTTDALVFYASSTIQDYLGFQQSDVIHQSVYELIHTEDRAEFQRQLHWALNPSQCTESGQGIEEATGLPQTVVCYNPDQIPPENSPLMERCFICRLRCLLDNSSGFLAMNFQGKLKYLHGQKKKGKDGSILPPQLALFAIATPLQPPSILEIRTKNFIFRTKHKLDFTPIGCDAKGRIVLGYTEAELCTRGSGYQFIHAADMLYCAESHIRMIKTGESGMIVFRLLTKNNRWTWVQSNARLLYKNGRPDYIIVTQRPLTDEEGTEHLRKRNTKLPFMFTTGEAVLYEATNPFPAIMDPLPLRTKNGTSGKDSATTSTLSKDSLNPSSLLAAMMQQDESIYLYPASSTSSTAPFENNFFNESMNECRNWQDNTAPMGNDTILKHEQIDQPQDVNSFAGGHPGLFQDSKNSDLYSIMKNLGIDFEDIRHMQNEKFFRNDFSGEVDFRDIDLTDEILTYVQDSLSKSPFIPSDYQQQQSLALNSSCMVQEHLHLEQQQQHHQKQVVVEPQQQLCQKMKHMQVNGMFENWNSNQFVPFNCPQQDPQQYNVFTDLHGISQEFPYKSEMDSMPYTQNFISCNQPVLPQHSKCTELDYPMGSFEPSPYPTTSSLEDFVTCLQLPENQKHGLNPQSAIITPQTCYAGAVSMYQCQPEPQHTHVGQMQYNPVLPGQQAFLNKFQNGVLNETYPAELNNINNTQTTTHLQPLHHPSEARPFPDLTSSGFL
Outline: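 HepG2 cells transiently transfected with cis-element-driven multiplexed reporter transcription units; endogenous transcription factor activity measured as reporter mRNA 24 h after dosing. RT-PCR, 6-FAM labelling, HpaI digestion, capillary electrophoresis; bidirectional fitting versus DMSO baseline.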

[7] = ATG_AP_1_CIS: Attagene CIS-FACTORIAL HepG2 Assay for human Activator Protein 1 (AP-1) (AID 2282931); settings: HepG2 Attagene cis-factorial AP-1 reporter mRNA; actives raise or lower the signal
Outline: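 Fluorescence of labelled PCR fragments separated by capillary electrophoresis gives reporter mRNA levels. HepG2 with transfected cis-regulated reporter units, 24 h exposure; DMSO serves as baseline for bidirectional curve fits.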

[8] = ATG_AP_2_CIS: Attagene CIS-FACTORIAL HepG2 Assay for human Activator Protein 2 (AP-2) (AID 2282932); settings: HepG2 AP-2 cis-reporter, Attagene transcription factor profiling; actives raise or lower the signal
Outline: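 Bidirectional curve fitting against DMSO was applied to reporter mRNA signals from HepG2 cells 24 h after dosing. Cis-promoter reporter units, transiently transfected, were read by RT-PCR plus capillary electrophoresis.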

[9] = ATG_BRE_CIS: Attagene CIS-FACTORIAL HepG2 Assay for human Bone Morphogenetic Protein (BMP) Response Element (BRE) (AID 2282933); settings: HepG2 BMP response element reporter, Attagene transcription factor profiling; actives raise or lower the signal
Outline: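 Endogenous transcription factor activity at a BMP response element was monitored in transfected HepG2 cells 24 h after dosing. Fluorescent RT-PCR products were resolved by capillary electrophoresis, and activity was fitted in both directions versus DMSO.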

[10] = target: Retinoic acid receptor alpha (Homo sapiens) (UniProt P10276); experiment: ATG_DR5_RAR_CIS: Attagene CIS-FACTORIAL HepG2 Assay for human Retinoic Acid Receptor Alpha (RARE), DR5 submotif (AID 2282934); settings: HepG2 Attagene cis-factorial RARE DR5 reporter, mRNA; actives raise or lower the signal
Retinoic acid receptor alpha (Homo sapiens), sequence (P10276 whole entry, looked up): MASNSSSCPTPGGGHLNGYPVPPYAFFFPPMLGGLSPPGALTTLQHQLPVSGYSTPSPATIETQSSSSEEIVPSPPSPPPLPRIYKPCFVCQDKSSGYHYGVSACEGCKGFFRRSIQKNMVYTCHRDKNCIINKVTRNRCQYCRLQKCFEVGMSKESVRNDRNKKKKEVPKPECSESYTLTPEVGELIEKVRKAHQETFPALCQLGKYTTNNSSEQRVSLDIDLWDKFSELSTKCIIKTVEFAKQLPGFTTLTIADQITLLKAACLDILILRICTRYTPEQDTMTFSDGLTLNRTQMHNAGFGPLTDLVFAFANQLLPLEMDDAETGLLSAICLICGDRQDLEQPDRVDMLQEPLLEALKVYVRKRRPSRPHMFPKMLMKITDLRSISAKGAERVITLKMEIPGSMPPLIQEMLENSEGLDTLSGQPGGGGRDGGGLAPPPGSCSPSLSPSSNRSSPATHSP
Outline: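 HepG2 cells transiently transfected with multiplexed reporter units under cis (DR5 RARE) promoters, so endogenous transcription factor activity is measured. After 24 h compound exposure, reporter mRNA is quantified by RT-PCR with fluorescent labelling and capillary electrophoresis; bidirectional fitting versus DMSO.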

[11] = target: Transcription factor E2F1 (Homo sapiens) (UniProt Q01094); experiment: ATG_E2F_CIS: Attagene CIS-FACTORIAL HepG2 Assay for human E2F Transcription Factor 1 (AID 2282935); settings: HepG2 Attagene cis-reporter, E2F reporter RNA transcripts; actives raise or lower the signal
Transcription factor E2F1 (Homo sapiens), sequence (Q01094 whole entry, looked up): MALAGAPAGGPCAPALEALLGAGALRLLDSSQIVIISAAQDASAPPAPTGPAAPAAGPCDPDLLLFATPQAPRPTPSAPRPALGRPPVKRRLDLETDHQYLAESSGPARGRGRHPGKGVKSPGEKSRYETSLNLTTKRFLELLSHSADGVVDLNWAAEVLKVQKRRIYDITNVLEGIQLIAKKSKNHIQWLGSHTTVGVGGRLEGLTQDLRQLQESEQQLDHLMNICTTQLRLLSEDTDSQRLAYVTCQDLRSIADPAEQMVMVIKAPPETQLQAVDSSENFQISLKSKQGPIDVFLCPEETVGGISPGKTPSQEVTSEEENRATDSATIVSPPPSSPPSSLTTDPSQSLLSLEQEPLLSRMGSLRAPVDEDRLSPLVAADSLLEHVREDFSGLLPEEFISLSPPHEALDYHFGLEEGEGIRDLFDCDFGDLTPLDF
Outline: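 Multiplexed cis-reporter assay: HepG2, transient transfection, 24 h dosing, mRNA quantitation by labeled RT-PCR and CE.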

[12] = ATG_E_Box_CIS: Attagene CIS-FACTORIAL HepG2 Assay for human Enhancer Box (E-box) (AID 2282936); settings: HepG2 E-box cis-reporter transcription, actives raise or lower the signal
Outline: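 Multiplexed CIS reporter system in transiently transfected HepG2 cells measures native transcription factor activity. Reporter RNA after 24 h exposure is profiled by RT-PCR-capillary electrophoresis.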

[13] = ATG_M_61_CIS: Attagene CIS-FACTORIAL HepG2 Assay for M61 Transcription Factor (Internal Marker) (AID 2282937); settings: HepG2 Attagene CIS-FACTORIAL M61 internal marker reporter; actives raise or lower the signal
Outline: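 This endpoint serves as an internal background control within a multiplexed HepG2 cis-reporter panel. Cells are exposed for 24 h; reporter mRNA is amplified, fluorescently labelled and sized by capillary electrophoresis, with DMSO as negative control.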

[14] = ATG_EGR_CIS: Attagene CIS-FACTORIAL HepG2 Assay for human Early Growth Response 1 (EGR1) (AID 2282938); settings: HepG2 Attagene CIS-FACTORIAL EGR reporter mRNA; actives raise or lower the signal
Outline: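 HepG2, transient MRTU transfection (cis promoters), 24 h compound. RNA → RT (oligo-dT) → PCR → 6-FAM labelling → HpaI cut → CE fluorescence. Bidirectional fit, DMSO baseline.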

[15] = ATG_M_19_CIS: Attagene CIS-FACTORIAL HepG2 Assay for M19 Transcription Factor (Internal Marker) (AID 2282939); settings: HepG2 Attagene CIS-FACTORIAL M19 internal marker reporter; actives raise or lower the signal
Outline: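 Background-control endpoint from a multiplexed HepG2 reporter panel. Cells carrying cis-regulated reporter constructs are treated 24 h, then reporter transcripts are amplified, fluorescently labelled and sized by capillary electrophoresis. DMSO defines baseline.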

[16] = ATG_ERE_CIS: Attagene CIS-FACTORIAL HepG2 Assay for Estrogen Response Element (ERE) (AID 2282940); settings: HepG2 ERE cis-reporter, Attagene RNA transcript; actives raise or lower the signal
Outline: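 Cells used were human hepatoma HepG2, transfected with multiple reporter transcription units under cis-regulatory promoters. Reporter mRNA, read 24 h post-dosing via fluorescent RT-PCR products on capillary electrophoresis, was fitted bidirectionally relative to DMSO.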

[17] = ATG_Ets_CIS: Attagene CIS-FACTORIAL HepG2 Assay for human Erythroblast Transformation Specific (ETS) (AID 2282941); settings: HepG2 ETS cis-reporter transcription, actives raise or lower the signal
Outline: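 After transient cis-reporter transfection, HepG2 cells receive test chemical for 24 h. Reporter mRNA levels, measured by RT-PCR and capillary electrophoresis fluorescence, are analysed bidirectionally relative to the DMSO baseline.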

[18] = target: Hepatocyte nuclear factor 3-beta (Homo sapiens) (UniProt Q9Y261); experiment: ATG_FoxA2_CIS: Attagene CIS-FACTORIAL HepG2 Assay for human Forkhead box A2 (FOXA2) (AID 2282942); settings: HepG2 cis-reporter transcription factor activity, 24 h; actives raise or lower the signal
Hepatocyte nuclear factor 3-beta (Homo sapiens), sequence (Q9Y261 whole entry, looked up): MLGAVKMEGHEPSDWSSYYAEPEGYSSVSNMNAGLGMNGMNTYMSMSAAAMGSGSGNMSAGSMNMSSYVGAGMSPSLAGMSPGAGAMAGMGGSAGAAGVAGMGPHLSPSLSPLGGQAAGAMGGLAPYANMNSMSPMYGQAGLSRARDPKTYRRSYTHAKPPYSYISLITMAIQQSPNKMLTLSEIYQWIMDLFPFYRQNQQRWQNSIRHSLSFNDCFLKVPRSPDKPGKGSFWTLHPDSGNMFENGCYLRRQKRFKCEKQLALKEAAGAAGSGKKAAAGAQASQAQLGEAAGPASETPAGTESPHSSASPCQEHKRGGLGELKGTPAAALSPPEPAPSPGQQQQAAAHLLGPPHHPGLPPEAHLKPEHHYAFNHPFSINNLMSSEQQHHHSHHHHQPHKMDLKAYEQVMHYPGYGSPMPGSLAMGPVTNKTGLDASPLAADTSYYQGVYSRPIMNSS
Outline: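 Cells: HepG2, transient multiplex reporter transfection. Exposure 24 h. Detection: reporter-specific RT-PCR, fluorescent labelling, restriction digest, capillary electrophoresis. Analysis: bidirectional curve fit, DMSO as negative control.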

[19] = ATG_FoxO_CIS: Attagene CIS-FACTORIAL HepG2 Assay for human Forkhead box O (FoxO) (AID 2282943); settings: HepG2 Attagene cis-reporter, FoxO element, mRNA; actives raise or lower the signal
Outline: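 HepG2 cells transiently transfected with cis-promoter-driven multiple reporter transcription units; 24 h after chemical dosing, reporter mRNA quantified by RT-PCR, fluorescent primer extension, HpaI digestion and capillary electrophoresis. Bidirectional fitting versus DMSO baseline.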

[20] = ATG_GATA_CIS: Attagene CIS-FACTORIAL HepG2 Assay for human GATA Binding Protein (AID 2282944); settings: HepG2 GATA cis-element reporter, Attagene multiplex mRNA; actives raise or lower the signal
Outline: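 Endogenous transcription factor activity was captured through cis-promoter-driven reporters in transfected HepG2 cells. After 24 h exposure, reporter transcripts were quantified by RT-PCR with fluorescent capillary electrophoresis, and responses fitted both directions against DMSO.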

Measured: AC50

CC1(C)CCC[C@]2(C)[C@H]3CC(=O)O[C@]3(C)CC[C@@H]12
inactive: [1] | [2] | [3] | [4] | [5] | [6] | [7] | [8] | [9] | [10] | [11] | [12] | [13] | [14] | [15] | [16] | [17] | [18] | [19] | [20]

N#Cc1ccc(C2CCCc3cncn32)cc1 (stereo unspecified)
inactive: [2] | [3] | [4] | [5] | [6] | [7] | [8] | [9] | [10] | [11] | [12] | [13] | [14] | [15] | [18] | [19] | [20]
active: [1] 0.829 µM

CCCCCCCCCCCC(=O)OCC
inactive: [1] | [2] | [3] | [4] | [5] | [6] | [7] | [8] | [9] | [10] | [11] | [12] | [13] | [14] | [15] | [17] | [18] | [19] | [20]

C=CC(=O)OCCCCCCOC(=O)C=C
inactive: [2] | [3] | [6] | [7] | [8] | [10] | [11] | [13] | [15] | [16] | [17] | [18] | [19] | [20]
active: [1] 10.5 µM | [4] 56.6 µM | [5] 49.7 µM | [9] 24.5 µM | [12] 100 µM | [14] 66.6 µM

Oc1c(Cl)cc(Cl)c(Cl)c1Cl
active: [1] 10.5 µM | [9] 100 µM | [14] 100 µM
inactive: [2] | [3] | [4] | [5] | [6] | [7] | [8] | [10] | [11] | [12] | [13] | [15] | [16] | [17] | [19] | [20]

CCCCC(CC)COC(=O)/C=C/c1ccc(OC)cc1 (stereo unspecified)
inactive: [1] | [2] | [3] | [4] | [5] | [6] | [7] | [8] | [9] | [10] | [11] | [12] | [13] | [14] | [15] | [17] | [18] | [19] | [20]

c1ccc2cnccc2c1
active: [6] 61.1 µM
inactive: [1] | [2] | [3] | [4] | [5] | [7] | [8] | [9] | [10] | [11] | [12] | [13] | [14] | [15] | [16] | [19]

Cc1ccc2c(c1)CCCN2
inactive: [1] | [2] | [3] | [4] | [5] | [7] | [8] | [9] | [10] | [11] | [12] | [13] | [14] | [15] | [16] | [17] | [19] | [20]
active: [6] 20.2 µM
